Assay outcomes: PubChem BioAssay, several laboratories
Most compounds without a hit are left out; they make up all but 2.4% or so of the library.
SENP7 block: inhibitors of human SENP7 protease; Q9BQF6; recombinant SENP7, Z-RLRGG-aminoluciferin luminescence, 40 min; inhibition, % at 5 µM; 330,000 tested, 1.5% active;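 active = inhibition above about 50% at the single test dose, limit read from the data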;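 note: plate controls were DMSO with enzyme for no effect and no enzyme buffer wells for full effect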
Target sequence (Q9BQF6 706-1050 limits assumed): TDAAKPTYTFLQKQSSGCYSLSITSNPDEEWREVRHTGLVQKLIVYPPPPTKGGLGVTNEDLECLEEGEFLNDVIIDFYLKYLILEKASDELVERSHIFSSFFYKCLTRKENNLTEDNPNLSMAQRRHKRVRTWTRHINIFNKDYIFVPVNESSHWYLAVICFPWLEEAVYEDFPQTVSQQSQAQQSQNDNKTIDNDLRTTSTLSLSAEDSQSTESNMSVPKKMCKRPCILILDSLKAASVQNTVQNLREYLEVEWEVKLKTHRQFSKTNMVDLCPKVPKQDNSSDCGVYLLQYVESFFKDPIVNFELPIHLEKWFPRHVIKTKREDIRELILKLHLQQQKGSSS
Platelet DG rel: modulates dense granule release in human platelets; human platelet-rich plasma, SFLLRN dense granule ATP release, luminescence; inhibition, %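 (compounds screened at 7.5 µM in platelet-rich plasma)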; 300,000 tested, 0.22% active;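 active = mean replicate score, as percent of positive control, at or above 50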
SENP8 block-1: blocks human SENP8 cleavage of Nedd8 substrate; recombinant SENP8, Nedd8 substrate fluorescence; inhibition, % at 20 µM; 360,000 tested, 0.64% active; in the data active = inhibition mostly above about 40%, no sharp cut-off; inactive = mostly below about 27%
Target sequence (Q96LD8 whole entry, looked up): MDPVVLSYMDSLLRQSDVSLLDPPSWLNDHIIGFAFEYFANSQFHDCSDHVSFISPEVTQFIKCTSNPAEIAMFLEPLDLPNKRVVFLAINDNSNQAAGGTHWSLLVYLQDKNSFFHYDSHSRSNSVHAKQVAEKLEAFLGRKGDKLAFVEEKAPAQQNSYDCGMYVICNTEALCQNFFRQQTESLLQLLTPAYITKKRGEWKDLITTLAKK
SENP8 block-2: inhibitors of human SENP8 protease | inhibition, % at 10 µM | Q96LD8 | purified SENP8, Z-RLRGG-aminoluciferin cleavage, luminescence | AID 2540 | 330,000 tested, 1.2% active; in the data active = inhibition above about 50%
SENP6 block: blocks the human protease SENP6; AID 2599; Q9GZR1; 330,000 tested, 1.8% active; inhibition, % at 10 µM; Recombinant SENP6 catalytic domain, aminoluciferin luminescence;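 active = inhibition above about 50% at the single tested dose, limit read from the data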;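 note: plate controls were DMSO wells with enzyme for no effect and DMSO wells lacking enzyme for full effect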
SENP8 confirm: confirmation of human SENP8 protease inhibitors; Recombinant SENP8, Z-RLRGG-aminoluciferin luminescence, 60 min; shares compounds with SENP7 block; inhibition, % at 12.5 µM; AID 488912; 6,200 tested, 40% active;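 active = mean inhibition across replicates above about 50%, limit read from the data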
SENP6 conf: confirmation of human SENP6 protease inhibitors; shares compounds with SENP7 block; recombinant SENP6, Z-RLRGG-aminoluciferin luminescence; inhibition, % at 12.5 µM; 6,200 tested, 58% active
SENP7 confirm: confirmation of human SENP7 protease inhibitors; recombinant SENP7, Z-RLRGG-aminoluciferin luminescence, 40 min; inhibition, % at 12.5 µM; 6,200 tested, 69% active; shares compounds with SENP7 block
Casp3 SENP sel: selectivity test for SENP inhibitors: human caspase-3 inhibition | shares compounds with SENP7 block | 6,200 tested, 60% active | purified caspase-3, Z-DEVD-aminoluciferin luminescence, 60 min | inhibition, % at 12.5 µM;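 active = mean inhibition above about 50%, limit read from the data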;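 note: plate controls were enzyme with DMSO for no effect and wells without caspase-3 for full effect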
SENP luc ctr: counter-screen for SENP inhibitors: luminescence interference; 6,200 tested, 39% active; inhibition, % at 12.5 µM; AID 488919; Pre-incubated SENP8/Z-RLRGG-aminoluciferin, luciferase luminescence interference; shares compounds with SENP7 block;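 active = mean inhibition above about 50% when retested at one dose, limit read from the data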;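 note: plate controls were DMSO wells with completed reaction for no effect and substrate without enzyme for full effect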
An asterisk follows results filed as active; . = no result given.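 Rule for the calls, unless noted: active = mean inhibition above about 50% in the one-dose retest (limit read from the data); inactive = the rest.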

SMILES	SENP7 block	Platelet DG rel	SENP8 block-1	SENP8 block-2	SENP6 block	SENP8 confirm	SENP6 conf	SENP7 confirm	Casp3 SENP sel	SENP luc ctr
O=C(CCN1C(=O)/C(=C/c2ccccc2Cl)SC1=S)N1CCCC1	-16	-11	24	-6	9	.	.	.	.	.
Cc1ccc(S(=O)(=O)Cc2ccc(C(=O)OCc3ccccc3)cc2)cc1	0	0	12	6	-13	.	.	.	.	.
Cc1ccc(NCCCCO)cc1C	-8	4	5	-9	1	.	.	.	.	.
O=C(NC1=NCCS1)c1csc2ccccc12	73*	0	-1	60*	81*	4	68*	89*	78*	74*
Cc1ccc(NC(=O)Nc2cccs2)cc1	26	12	4	55*	64*	2	56*	87*	65*	9
CC1CCCN(CCCNC(=O)c2coc3nc4ccccc4nc23)C1 (configuration not stated)	51*	-17	-403	59*	81*	73*	66*	86*	89*	75*
O=C(CSc1ccc(F)cc1)Nc1ccc(C2SCCS2)cc1	2	-9	21	-4	-7	.	.	.	.	.
O=C(O)c1cc(/C=C/c2ccc(N3CCOCC3)c([N+](=O)[O-])c2)nc2ccccc12	63*	11	-104	53*	77*	73*	68*	91*	81*	71*
COc1ccc2nc(-c3ccccn3)[nH]c2c1	82*	24	-412	59*	77*	78*	73*	93*	89*	73*
Nc1nn(-c2ccccc2)c(N)c1N=Nc1ccc2c(c1)OCO2	29	-14	40	9	62*	40	41	76*	45	61*
Cc1ccc(-c2cc3c(nn2)-c2ccccc2C3=O)cc1	99*	45	49*	96*	96*	85*	95*	99*	89*	8
Clc1ccc(-c2nnc(SCc3nc4ccccc4[nH]3)o2)c(Cl)c1	2	1	8	0	-7	.	.	.	.	.
O=C(COC(=O)c1ccc(F)c([N+](=O)[O-])c1)NC(=O)NCc1ccccc1	-5	.	4	-8	-6	.	.	.	.	.
O=C(Nc1ccc(OC(F)F)c(Cl)c1)c1ccccn1	85*	8	12	79*	85*	74*	75*	95*	68*	27
C[C@@H]1CCC2[C@](C)(CO)[C@@H](O)CC[C@]2(C)[C@@]12C[C@](CO)(CC(=O)O)CO2 (some centres not stated)	1	0	22	8	9	.	.	.	.	.
COc1ccc(-c2cc(C(=O)Nc3ccc(S(=O)(=O)Nc4onc(C)c4C)cc3)c3ccccc3n2)cc1	7	0	-427	7	-12	.	.	.	.	.
COc1cc(/C=C2/C(=O)N(c3ccc(C)c(C)c3)N=C2C)cc([N+](=O)[O-])c1O	3	-8	20	-5	4	.	.	.	.	.
CCCCCCN1C[C@@H](n2cc(-c3ccc(F)cc3)nn2)[C@H](O)C[C@@H]1c1ccccc1	.	.	1	.	.	.	.	.	.	.
CCOC(=O)c1cnc2c(C(=O)OCC)cnn2c1N	4	-3	-74	1	-32	.	.	.	.	.
CCOC(=O)c1ccc(Nc2cnc3ccccc3n2)cc1	56*	-4	-332	-14	18	7	20	63*	11	8
O=C1NC[C@@H](CCCCN2C[C@H](Cc3ccc(O)cc3)N(CCC3CCCCC3)C(=O)C2=O)N(CC2CCCCC2)C1=O	.	.	14	.	.	.	.	.	.	.
CCCCNC(=O)c1cn(C)c2ccc(S(=O)(=O)N3CC(C)CC(C)C3)cc2c1=O (configuration not stated)	7	-9	11	-1	-2	.	.	.	.	.
O=C(OCc1nnc(-c2ccccc2)o1)c1ccc([N+](=O)[O-])s1	31	.	31	71*	68*	72*	83*	40	10	-2
O=C(O)c1ccc(N/N=C/c2cccc(C(F)(F)F)c2)cc1	46	-3	-55	66*	74*	80*	70*	95*	25	90*
CN(C)/C=N/C(=S)Nc1ccc(Cl)c(Cl)c1	38	-2	18	13	60*	62*	61*	85*	58*	9
SMILES	SENP7 block	Platelet DG rel	SENP8 block-1	SENP8 block-2	SENP6 block	SENP8 confirm	SENP6 conf	SENP7 confirm	Casp3 SENP sel	SENP luc ctr
CC(c1ccncc1)C(C)c1ccncc1 (configuration not stated)	4	0	10	-5	-11	.	.	.	.	.
CN(CCOc1ccccc1)C(=O)c1ccc(N2CCCC2)c([N+](=O)[O-])c1	-5	3	25	-7	-4	.	.	.	.	.
CC(=O)Nc1cc2nn(-c3ccccc3)nc2cc1Cl	76*	7	-478	30	69*	7	11	32	35	7
Oc1cccc2cnccc12	0	-2	7	-1	-7	.	.	.	.	.
O=C(CSc1nnc(-c2cccnc2)n1Cc1ccco1)NCc1ccc2c(c1)OCO2	59*	5	15	4	-7	-9	-6	-11	-1	2
O=C(NCc1ccccc1)c1ccc(F)c(F)c1	0	0	12	-10	-18	.	.	.	.	.
O=C(c1cc(-c2ccc(Cl)cc2)on1)N1CCCC1	33	-1	20	33	56*	18	13	32	22	-2
CN(C)c1ccc(N=Nc2ccccc2C(=O)OCC(=O)NC2CCCC2)cc1	5	-5	26	0	7	.	.	.	.	.
Cc1ccc2nc(-c3ccc4c(c3)OCCO4)cn2c1	94*	3	-426	87*	89*	93*	93*	101*	94*	93*
Cc1ccc(C(=O)Nc2ccc3c(c2)OCO3)o1	32	.	17	1	50*	26	21	67*	77*	52*
O=C(COC(=O)c1c[nH]c(=O)[nH]c1=O)Nc1ccccc1F	-5	22	7	-8	21	.	.	.	.	.
Cc1sc(NC(=O)/C=C/c2ccco2)c(C(=O)O)c1C	16	4	14	50	73*	72*	69*	88*	85*	48
O=C(COc1ccc(Cl)cc1Br)Nc1nnc(C2CC2)s1	1	.	-1	-5	3	.	.	.	.	.
COc1ccc(C2=C(N)c3ccccc3C2=O)cc1	-26	0	23	37	54*	52*	49	83*	73*	8
O=C(O)c1ccc(C(=O)Nc2cccc3ccccc23)c(C(=O)O)c1	57*	3	-311	33	67*	-3	5	-2	7	8
